# Measurements reported in PubChem BioAssay (NCATS).
# Activity calls are given as the source filed them. The call rests on the fitted dose curve; in most records, active means well fitted inhibition curve with a large enough effect; inconclusive means small, poorly fitted or top-dose-only effect; inactive means flat fitted curve, though single readings scatter.
# Molecular target: Flap endonuclease 1 (Homo sapiens) (UniProt P39748)
# Experiment: qHTS Validation Assay for the Inhibitors of Human Flap endonuclease 1 (FEN1) (AID 488816)
# Settings: FEN1 nuclease activity, fluorogenic DNA substrate; series mostly up to 57.1 µM; activity, negative = inhibition: at the top concentration
# From the text: The major human flap endonuclease FEN1 is an efficient structure-specific enzyme that recognizes and cleaves a 5'-unannealed DNA flap. It belongs to the RAD2 family nucleases, which are involved in DNA metabolism and are highly conserved in prokaryotes and eukaryotes. FEN1 is a key enzyme in DNA replication, repair and maintenance of genomic stability. 5'-flap removal by FEN1 is critical for Okazaki fragment processing during lagging strand DNA synthesis, long-patch base excision repair (LP BER), and regulating or facilitating recombination events. […] Deletion of the yeast FEN1 gene, i.e. rad27, results in an increased frequency of short DNA (3-32 bp) repeats, micro- and mini-satellite formation, trinucleotide repeat expansion, spontaneous recombination events, and a severe growth defect in association with cell cycle arrest in late S/G2 phase. […] Cells from fen1-/- blastocysts show increased apoptotic cell death after ionizing radiation treatment, and chicken cells lacking the fen1 gene are hypersensitive to DNA alkylating agents, e.g. methylmethane sulfonate (MMS) and N-methyl-N'-nitro-N-nitrosoguanidine (MNNG), as well as hydrogen peroxide.
# FEN1 is found to be increased in many human cancers, including lung, brain cancer, gastric cancer, prostate cancer, pancreatic cancer and breast cancer. […] In particular, elevation of FEN1 in hormone refractory human prostate cancer cells correlates with resistant to various anticancer agents including ionizing radiation, doxorubicin, paclitaxel and vinblastine.
# Three uL of reagents (buffer in column 3 and 4 as negative control and 10 nM FEN1 in columns 1, 2, and 5-48) were dispensed into 1,536-well black solid-bottomed plate. Compounds (23 nL) were transferred via Kalypsys pin tool equipped with 1536-pin array (10 nL slotted pins, V&P Scientific, San Diego, CA). The plates were then incubated for 15 min at room temperature, and 1 uL substrate (50 nM final concentration) were added to start the reaction read twice at 0 min read and 15 min on ViewLux reader. Throughout the screen, reagent bottle and all liquid lines were chilled and made light-tight to minimize reagent degradation. All screening operations were performed on a fully integrated robotic system (Kalypsys, San Diego, CA) containing one RX-130 and two RX-90 anthropomorphic robotic arms (Staubli, Duncan, SC). Library plates were screened starting from the lowest and proceeding to the highest concentration, and a "double-dipping" step of the highest concentration was required to access higher concentrations of compounds. Vehicle-only plates, with DMSO being pin-transferred to the entire column 5-48 compound area, were inserted uniformly at the beginning and the end of each library in order to monitor for and record any shifts in the background, which can be affected by reagent dispensers or loss in enzyme activity overtime. Screening data was corrected, normalized, and concentration-effect relationships were derived by using publicly-available curve fitting algorithms developed in-house (http://ncgc.nih.gov/pub/openhts). A four parameter Hill equation was fitted to the concentration-response data by minimizing the residual error between the modeled and observed responses.
# On the % scale 0 is the no-effect control and ±100 the full control effect; potency means the concentration at half of the fitted maximal effect.
# Chain of Flap endonuclease 1 (Homo sapiens) (P39748 whole entry, looked up): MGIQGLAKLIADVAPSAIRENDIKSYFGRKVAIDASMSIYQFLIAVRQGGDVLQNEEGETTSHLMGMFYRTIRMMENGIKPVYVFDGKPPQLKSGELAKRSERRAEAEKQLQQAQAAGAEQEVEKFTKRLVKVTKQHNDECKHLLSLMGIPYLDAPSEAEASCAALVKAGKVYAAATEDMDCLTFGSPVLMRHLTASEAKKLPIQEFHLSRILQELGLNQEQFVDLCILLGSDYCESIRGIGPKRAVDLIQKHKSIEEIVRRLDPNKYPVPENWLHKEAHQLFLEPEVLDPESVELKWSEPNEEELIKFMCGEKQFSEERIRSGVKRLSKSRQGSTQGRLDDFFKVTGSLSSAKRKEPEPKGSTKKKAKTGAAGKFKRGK
SMILES,"activity, negative = inhibition",Potency
NC(=O)C(=O)O,-3.29% (inactive),–
C[N+](C)(CCCCCC[N+](C)(C)CCCN1C(=O)c2cccc3cccc(c23)C1=O)CCCN1C(=O)c2cccc3cccc(c23)C1=O,–,2.99 µM (active)
OCC1O[C@H](O)C(Cl)C(O)C1O (stereo not given in full),-6.03% (inactive),–
CN(C)CCCO[C@@H]1[C@H]2OC(C)(C)O[C@H]2O[C@@H]1[C@H](O)CO,-7.59% (inactive),–
Cc1cc2c(cc1Cl)N(C(=O)Nc1ccc(Oc3cccnc3C)nc1)CC2,-16.3% (inactive),–
Cc1ccc(S(=O)(=O)/C=C/C#N)cc1,-5.72% (inactive),–
COc1cc(SC)ccc1C(=O)N1CCC(Cc2ccccc2)CC1,-11.8% (inactive),–
CCCCCCCCCCCCCCCCCC(=O)NCC(COP(=O)([O-])OCC[N+](C)(C)C)OCC (stereo not given),2% (inactive),–
CC(COc1ccc(/C=C/c2ccccc2)cc1)[N+](C)(C)C (stereo not given),-7.71% (inactive),–
O=P(O)(O)C(Cl)(Cl)P(=O)(O)O,-1.88% (inactive),–
N#C/C(=C\c1ccc(O)c(O)c1)C(=O)NCc1ccccc1,-21% (inactive),–
CCNC(=O)[C@H]1O[C@@H](n2cnc3c(N)nc(NCCc4ccc(CCC(=O)O)cc4)nc32)[C@H](O)[C@@H]1O,1.66% (inactive),–
O=C(O)/C=C/C(O)c1ccc(Cl)cc1 (stereo not given),-5.86% (inactive),–
CN(C)c1nc2c(Br)c(Br)c(Br)c(Br)c2[nH]1,-12.9% (inactive),–
OC[C@H]1O[C@@H](n2cnc3c(Nc4ccccc4)ncnc32)[C@H](O)[C@@H]1O,-1.11% (inactive),–
c1cnc2c(c1)ccc1cccnc12,-8.82% (inactive),–
NCC1OC(O[C@H]2[C@H](O)[C@@H](OC3C(O)C(N)CC(N)C3OC3OC(CO)C(O)C(O)C3N)O[C@@H]2CO)C(N)C(O)C1O (stereo not given in full),-4.55% (inactive),–
COc1ccc(NC(=O)/C=C/c2ccc(Cl)cc2)cc1,-13.5% (inactive),–
CCCCCCCCCCCCCCCC(=O)NCC(COP(=O)([O-])OCC[N+](C)(C)C)OCC (stereo not given),0.866% (inactive),–
CC(C)(C)c1ccc(S(=O)(=O)/C=C/C#N)cc1,-4.49% (inactive),–

SMILES,"activity, negative = inhibition",Potency
O=C1NC(=O)/C(=C/c2ccc(-c3ccc(F)cc3O)o2)S1,–,26.7 µM (active)
O=C(c1ccc(OCCCc2cnc[nH]2)cc1)C1CC1,-4.39% (inactive),–
O=C1NC(O)=NC1(c1ccccc1)c1ccccc1,-7.48% (inactive),–
CN1CCc2ccccc2Cc2[nH]c3ccccc3c2CC1,-12.4% (inactive),–
CN1CCc2cc(NC(=O)Nc3cccnc3)ccc21,-14.8% (inactive),–
O=C(O)CNC(=O)C(CS)Cc1ccccc1 (stereo not given),-4.41% (inactive),–
Nc1nc(Cl)nc2c1ncn2[C@@H]1O[C@H](COP(=O)(O)OP(=O)(O)OP(=O)(O)O)[C@@H](O)[C@H]1O,-0.116% (inactive),–
c1ccc(-c2ccccn2)nc1,1.87% (inactive),–
O=c1[nH]c2cc(C(F)(F)F)ccc2n1-c1cc(C(F)(F)F)ccc1O,-7.35% (inactive),–
NCCSSCCN,-5.35% (inactive),–
N#C/C(=C\c1ccc(-c2cc(Cl)ccc2Cl)o1)C(=O)Nc1cccc2ncccc12,-7.26% (inactive),–
O=S(=O)(c1cccc2c(I)cccc12)N1CCCNCC1,-8.4% (inactive),–
CNCC[C@H](Oc1ccc(C(F)(F)F)cc1)c1ccccc1,-6.42% (inactive),–
NC(=S)c1ccc[n+]([C@@H]2O[C@@H](COP(=O)([O-])OP(=O)(O)OC[C@H]3O[C@@H](n4cnc5c(N)ncnc54)[C@H](OP(=O)(O)O)[C@@H]3O)C(O)C2O)c1 (stereo not given in full),-1.93% (inactive),–
CSc1ccccc1N1CCN(CCCCCC(=O)NC2CCCc3ccccc32)CC1 (stereo not given),-10.5% (inactive),–
CCCCCCCCCCCCCCCC(=O)OC(CC(=O)O)C[N+](C)(C)C (stereo not given),-9.13% (inactive),–
CN(C)c1ccc(/C=C2\C(=O)Nc3ccccc32)cc1,-11.3% (inactive),–
CCCCCCCCCCCCCCCCCCNC(=O)OCC(COP(=O)([O-])OCC[n+]1ccsc1)OC (stereo not given),-5.63% (inactive),–
O=C(O)c1cc(=O)c2c(Cl)cc(Cl)cc2[nH]1,-9.34% (inactive),–
COc1ccccc1N1CCN(CCCCNS(=O)(=O)c2cccc3c(N(C)C)cccc23)CC1,-10.1% (inactive),–
